The sample as a whole holds a higher share of hits than the screen did.
Methyltransferases – Primary Screen for Target Class Profiling of Small Molecule Inhibitors of Methyltransferases; purified enzyme, MTase-Glo SAH luminescence; active compounds read low; calls only at 40 µM; 3.9% of 25,000 active; AID 1745853, 2022; call rule not given here
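Each enzyme was assayed with SAM and its substrate. SAH formation detected by MTase-Glo luminescence; single-point 40 uM screen[…].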
An asterisk follows results filed as active; i = inactive; + = active, no number; ! = a repeat was not active. On the % scale 0 is the no-effect control and ±100 the full control effect.

SMILES	Methyltransferases
COc1ccc(-c2cc3n(n2)CC(C)(C(=O)NCc2ccccc2OC)N(Cc2ccccc2)C3=O)cc1 (stereo not drawn)	i
Cc1cc2c(cc3n2CC(C)(C(=O)NC2CCCCCC2)N(CCN2CCCCCC2)C3=O)o1 (stereo not drawn)	i
CC1(C(=O)NC2CCCCCCC2)Cn2c(ccc2-c2ccco2)C(=O)N1CCN1CCOCC1 (stereo not drawn)	i
CCC(C)NC(=O)Cn1nc2n(C(C)C)c(=O)c3ccc(C(=O)NC(C)C)cc3n2c1=O (stereo not drawn)	i
O=C(CCn1ccc2cc(S(=O)(=O)N3CCCCC3)ccc21)NCCCN1CCCC1=O	i
CN1CCN(c2nc3c(c(=O)[nH]2)CCN(Cc2cn[nH]c2-c2ccc(F)cc2)CC3)CC1	i
COc1ccc(OC)c(N2C(=O)CSc3c(c4ccccc4n3C)C2C(=O)NCc2ccc(F)cc2)c1 (stereo not drawn)	i
COc1cc2c(Nc3ccc(NC(=O)c4ccccc4)cc3)ncnc2cc1OCCCN1CCOCC1	i
CN(C)CCCNc1nc(CN2CCN(C(c3ccc(Cl)cc3)c3ccc(Cl)cc3)CC2)nc2ccccc12	+
CC(C)(O)C1CC=C(C(=O)OC[C@H]2O[C@@H](OC(=O)C3=CCC(C(C)(C)O)CC3)[C@H](O)[C@@H](O)[C@@H]2O)CC1 (stereo partly drawn)	+
NC(=O)c1cccc2[nH]c(-c3ccc(C4CCCN4)cc3F)nc12 (stereo not drawn)	+
CCCSCCCN1C(=O)c2cc3oc(C)cc3n2CC1(C)C(=O)NC1CCCCCCC1 (stereo not drawn)	i
O=C(O)c1cc(-c2c(-c3ccccc3)nn3ccccc23)n[nH]c1=O	i
COc1cc(C(=O)O)ccc1OC1OC(CO)C(O)C(O)C1O (stereo not drawn)	i
CCCC1c2cccn2CCN1C(=O)Nc1cc(OC)cc(OC)c1 (stereo not drawn)	i
COc1cc(/C=C/C(=O)O[C@H]2[C@@H]3C=CO[C@@H](O[C@@H]4O[C@H](CO)[C@@H](O)[C@H](O)[C@H]4O)[C@@H]3[C@@]3(CO)O[C@@H]23)ccc1O	+
CC1=CCC(O)C2(C)CCC3C(C)C(=O)OC3C12 (stereo not drawn)	+
C=C(C(=O)O)C1CC2=C(C)CCCC2(C)C[C@@H]1O (stereo partly drawn)	i
Cc1ccc(Cl)cc1N1C(=O)c2cc3sccc3n2CC1(C)C(=O)NC1CCCCC1 (stereo not drawn)	i
CCCNC(=O)Nc1ccc(Oc2ncnc3cc(OC)c(OC)cc23)cc1Cl	i
O=C(NCCN1CCCCC1)c1cc2n(n1)CCCN(Cc1ccc(Cl)cc1)C2=O	i
O=c1c(-c2ccc(O)cc2)coc2cc(O)cc(O)c12	i
COc1ccc(O[C@@H]2O[C@H](CO)[C@@H](O)[C@H](O)[C@H]2O)cc1OC	i
COc1ccccc1CNC(=O)C1(C)Cn2cnc(C(=O)Nc3ccccc3OC)c2C(=O)N1C1CC1 (stereo not drawn)	i
COc1ccc(NS(=O)(=O)c2cc3[nH]c(=O)[nH]c3cc2Cl)cc1	i
SMILES	Methyltransferases
N#C/C(=C\c1ccc(O)c(O)c1)C(=O)NCCCNC(=O)/C(C#N)=C/c1ccc(O)c(O)c1	+!
CCOCCCN1C(=O)c2cc3c(OC)ccc(OC)c3n2CC1(C)C(=O)NC1CCCCC1 (stereo not drawn)	i
Fc1ccccc1CN1CCNc2cnc(OCc3cccnc3)cc2C1	i
COc1cc(Nc2nc3c(s2)CCCC3c2ccccc2)ccc1-n1cnc(C)c1 (stereo not drawn)	i
C=C(C(=O)O)[C@@H]1CC[C@@]2(C)CC[C@H](O)[C@@]2(C(C)=O)C1	+
CC1CCC(NC(=O)CCn2ccc3cc(S(=O)(=O)N4CCCCC4)ccc32)CC1 (stereo not drawn)	i
O=C(C1CCCN1C(=O)c1ccccc1Cl)N1CCC(c2nc3ccncc3[nH]2)CC1 (stereo not drawn)	i
COc1cccc(OC)c1-c1nc(C(=O)N[C@@H](CC(C)C)C(=O)O)cn1-c1ccnc2cc(Cl)ccc12	i
COc1ccccc1CNC(=O)C1c2c(n(C)c3ccccc23)SCC(=O)N1c1ccc(C)cc1Cl (stereo not drawn)	i
CCOc1ccc(N2C(=O)c3cc(-c4ccco4)nn3CC2(C)C(=O)NC2CCCCCC2)cc1 (stereo not drawn)	i
CC1=C2CC3C(CCC3(C)O)C(C)(O)CC2OC1=O (stereo not drawn)	+
CC1(C(=O)NC2CCCC2)COc2c(oc3ccccc23)C(=O)N1Cc1cccc(Br)c1 (stereo not drawn)	i
c1ccc(Nc2cc3c(cn2)NCCN(Cc2cccs2)C3)cc1	i
COC(=O)C1=CO[C@@H](O[C@@H]2O[C@H](CO)[C@@H](O)[C@H](O)[C@H]2O)[C@@H]2C(CO)=CC[C@H]12	i
CCOC(=O)c1cc2n(n1)CC(C)(C(=O)NCc1ccccc1)N(CCc1ccccc1OC)C2=O (stereo not drawn)	i
COc1cc(C(=O)OC[C@H]2O[C@@H](OC(C)(C)C(=O)O)[C@H](O)[C@@H](O)[C@@H]2O)cc(OC)c1O	i
CCOC(=O)c1cc2n(n1)CC(C)(C(=O)NC1CCCC1)N(Cc1ccc(C)cc1)C2=O (stereo not drawn)	i
CNC(=O)CCn1ccc2cc(S(=O)(=O)N3CCCCC3)ccc21	i
CCc1ccc(N2C(=O)c3cc4occc4n3CC2(C)C(=O)NC2CCCCC2C)cc1 (stereo not drawn)	i
Cc1ccccc1CNC(=O)c1cc2n(n1)CC(C)(C(=O)NC1CCCCCC1)N(C)C2=O (stereo not drawn)	i
COc1cc(C(O)CO)ccc1O (stereo not drawn)	i
CCCN1C(=O)c2cc(C(=O)NCCCOCC)nn2CC1(C)C(=O)NC1CCCC1 (stereo not drawn)	i
CN(C)CCCn1cc(C2=C(c3c[nH]c4ccccc34)C(=O)NC2=O)c2ccccc21	+
CCCn1c(=O)c2ccc(C(=O)NC(C)C)cc2n2c(=O)n(CC(=O)Nc3ccc(C)c(F)c3)nc12	i
COc1ccc(CN2C(=O)c3cc(C(C)(C)C)nn3CC2(C)C(=O)NC2CCCCCC2)cc1 (stereo not drawn)	i
Nc1ncnc2c1c(-c1cccc(OCc3ccccc3)c1)cn2C1CC(CN2CCCC2)C1 (stereo not drawn)	+

Screens from PubChem.
